Rows were chosen to be rich in hits. Some 2.5% of all compounds tested hit in one or more screens of this group.
G6PDH counter: counter-screen for G6PDH assay hits: L. mesenteroides G6PDH inhibition. inhibition, % at 5 µM. 200,000 compounds, 0.12% hits. Purified L. mesenteroides G6PDH, diaphorase/resazurin coupled fluorescence, 45 min; in the data active means inhibition above about 50%
SUMO HTRF inh: inhibitors of human SUMOylation (UBC9) | 290,000 compounds, 0.36% hits | HTRF SUMOylation assay, SAE1/SAE2 + UBC9, in vitro | inhibition, % at 35 µM | P63279; in the data active means inhibition above about 50%, passing the limit was not always enough; inconclusive means no clear call, values can overlap the other calls
Target sequence (P63279 whole entry, looked up): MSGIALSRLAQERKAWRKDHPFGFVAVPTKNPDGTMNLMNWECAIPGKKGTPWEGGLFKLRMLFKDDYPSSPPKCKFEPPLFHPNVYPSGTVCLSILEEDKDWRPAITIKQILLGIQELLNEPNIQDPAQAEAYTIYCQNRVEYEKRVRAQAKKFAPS
p97 ATPase inh: inhibitors of human p97 ATPase | P55072 | recombinant p97 ATPase, Kinase-Glo ATP luminescence, 3 h | inhibition, % at 8 µM | 220,000 compounds, 0.42% hits | AID 1481; in the data active means inhibition above about 15%
PHOSPHO1 block: inhibitors of human PHOSPHO1 phosphatase; Q8TCT1; recombinant PHOSPHO1, absorbance phosphatase assay; inhibition, % at 13.3 µM; 290,000 compounds, 1.1% hits; AID 1565; in the data active means inhibition above about 60%
Target sequence (Q8TCT1 whole entry, looked up): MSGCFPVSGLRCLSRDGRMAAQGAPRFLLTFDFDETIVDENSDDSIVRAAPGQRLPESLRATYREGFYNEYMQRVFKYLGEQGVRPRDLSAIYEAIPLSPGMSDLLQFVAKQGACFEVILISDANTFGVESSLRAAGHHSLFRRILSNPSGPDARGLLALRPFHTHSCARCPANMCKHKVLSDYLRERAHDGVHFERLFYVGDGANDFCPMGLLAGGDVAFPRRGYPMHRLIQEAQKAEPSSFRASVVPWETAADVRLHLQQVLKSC
HDAC3 inh: blocks human histone deacetylase 3 | recombinant HDAC3, fluorogenic peptide/trypsin coupled, fluorescence | inhibition, % at 8.3 µM | 320,000 compounds, 0.15% hits | O15379 | AID 2718; in the data active means inhibition above about 26%, passing the limit was not always enough; inconclusive means no clear call, values can overlap the other calls
PfM18AAP inh: PfM18AAP enzyme inhibition; recombinant PfM18AAP, H-Glu-NHMec fluorogenic cleavage; inhibition, % at 7.35 µM; 290,000 compounds, 1.2% hits;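 active means inhibition above the campaign mean inhibition over all tested compounds plus 3 SD, cut at about 28% in these data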
Large screens that a line does not name were inactive.

O=C(NCCNC(=O)c1cc(Cl)ccc1Cl)c1cnccn1	none (no result: G6PDH counter, p97 ATPase inh)
CCOC(=O)c1ccccc1NC(=O)COC(=O)CN1C(=O)C2CC=CCC2C1=O (centres undefined)	none (no result: G6PDH counter, p97 ATPase inh)
c1ccc(COC2CCCN(Cc3nc(-c4cnccn4)no3)C2)nc1 (centres undefined)	PHOSPHO1 block 61
CCC(=O)OCCNc1cc(Sc2nc3ccccc3s2)c2nonc2c1[N+](=O)[O-]	PHOSPHO1 block 88
COc1ccc(N=C2NN=C(c3ccc4c(c3)OCCO4)CS2)cc1	PHOSPHO1 block 98
Cc1ccc(NC(=O)Nc2cc(C(F)(F)F)c[nH]c2=O)cc1	none (no result: G6PDH counter, p97 ATPase inh)
CC(C)(C)c1ccc(C(=O)NNC(=O)CNC(=O)c2cccs2)cc1	none (no result: G6PDH counter, SUMO HTRF inh, p97 ATPase inh, PHOSPHO1 block, PfM18AAP inh)
CC(=O)c1ccc(N2CCN(Cc3nc4ccccc4[nH]3)CC2)cc1	none (no result: G6PDH counter, p97 ATPase inh)
O=C(COC(=O)c1c2c(nc3ccccc13)/C(=C/c1ccco1)CC2)NC1CCCC1	SUMO HTRF inh 71 (no result: HDAC3 inh)
Cc1cccc(NC(=O)CN2CCc3cc4c(cc3C2)OCCCO4)c1	none (no result: G6PDH counter, p97 ATPase inh)
CC1(C)CC(=O)C2=C(C1)NC(=S)C(C#N)C21CCCCC1 (centres undefined)	HDAC3 inh 39, PfM18AAP inh 29 (no result: G6PDH counter)
COc1cc(/C=C(\C#N)C(=O)Nc2cccc(C(=O)O)c2)ccc1OCc1ccc(C)cc1	none (no result: G6PDH counter, p97 ATPase inh)
COC(=O)Cc1ccc2sc(-c3ccccc3)nc2c1	none
CC1CC(C)CN(S(=O)(=O)c2ccc3c(c2)CC(C)N3C(=O)C2CC2)C1 (centres undefined)	none (no result: G6PDH counter, p97 ATPase inh)
CCOC(=O)C[n+]1c(C)sc2ccc(OC)cc21	PHOSPHO1 block 92
Nc1nc(CSc2nc3ccccc3[nH]2)cs1	PHOSPHO1 block 97
Cc1ccc(NCc2nc3ccccc3n2C)cc1C	PHOSPHO1 block 60 (no result: G6PDH counter, p97 ATPase inh)
Cc1ccc(C(=O)OCC(=O)Nc2sc3c(c2C#N)CCCC3)cc1NC(=O)c1ccco1	PHOSPHO1 block 63.9
COc1ccc(-c2cc3c(=O)n(CC(=O)N4CCN(C)CC4)ncn3n2)cc1	none (no result: G6PDH counter, p97 ATPase inh)
COC(=O)Cc1ccc(NC(=O)c2ccc(Br)o2)cc1	none
CCOCCCN(C(=O)c1snc(C(N)=O)c1N)C(C(=O)NC1CCCC1)c1ccc(OC)cc1 (centres undefined)	none (no result: G6PDH counter, p97 ATPase inh)
CN(C(=O)c1ccccc1Cl)c1ccccc1C(=O)NCc1ccccc1	PHOSPHO1 block 61 (no result: G6PDH counter, p97 ATPase inh)
CC(C)NC(=O)C1(S(=O)(=O)c2ccccc2)CC=CC1	none (no result: G6PDH counter, p97 ATPase inh)
COc1ccc(OC)c(C2C(C(=O)c3cccs3)=C(O)C(=O)N2c2cc(C)on2)c1 (centres undefined)	none
Cc1cc(/C=C2\C(=N)N3N=C(c4ccco4)SC3=NC2=O)c(C)n1Cc1ccccc1	none (no result: G6PDH counter, SUMO HTRF inh)
CNS(=O)(=O)c1cc(Nc2ncnc3sccc23)ccc1C	none (no result: G6PDH counter, p97 ATPase inh)
CC1=C(C)NC(=S)SC1	PHOSPHO1 block 73
CC1(c2ccccc2Cl)NC(=O)N(CC(=O)N2c3ccccc3NC(=O)C2(C)C)C1=O (centres undefined)	none (no result: G6PDH counter, SUMO HTRF inh, p97 ATPase inh, PHOSPHO1 block, PfM18AAP inh)
CCN=c1scc(C)n1/N=C/c1cc(Br)c(O)c(Br)c1	PfM18AAP inh 30
CC1(C)Oc2ccc3ccc(=O)oc3c2/C(=C/O)C1=O	none (no result: G6PDH counter, p97 ATPase inh)
COCCCN=C(c1ccco1)n1c(=S)nc(-c2ccco2)n(CCCOC)c1=S	PHOSPHO1 block 98
COc1cc(CN2CCN(S(=O)(=O)c3ccc(NC(C)=O)cc3)CC2)cc(OC)c1O	G6PDH counter 51.5
CCN1CCN(C2=C(NS(=O)(=O)c3ccc(C)cc3)C(=O)c3ccccc3C2=O)CC1	PfM18AAP inh 31.4 (no result: G6PDH counter, p97 ATPase inh)
Cc1[nH]n(-c2ccccc2)c(=O)c1C(C[N+](=O)[O-])c1ccc(Cl)cc1 (centres undefined)	PfM18AAP inh 28 (no result: HDAC3 inh)
C=CCNC(=O)c1c(CS(=O)(=O)c2ccccc2)noc1C(=O)NCc1ccccc1	none (no result: G6PDH counter, SUMO HTRF inh, p97 ATPase inh, PHOSPHO1 block, PfM18AAP inh)
COc1cc2[nH]c3c(Cl)ncnc3c2cc1OC	none
COCCCNC1=C(Cl)C(=O)c2ccccc2C1=O	none (no result: G6PDH counter)
Clc1ncccc1-c1nc2ccccc2s1	PHOSPHO1 block 61
Cc1ccc(NC(=O)c2ccc3c(c2)C(=O)N(Cc2cccnc2)C3=O)c(C)c1	PHOSPHO1 block 61
CN(C)c1ccc2c(c1)Sc1cc(N(C)C)ccc1N2C(=O)c1ccccc1	none (no result: G6PDH counter)
